# Shown are actives, neighbours in structure and some others; about 4.2% of the full set was active somewhere.
# PLK1 PBD block – inhibitors of human PLK1 polo-box domain binding; Plk1 PBD binding of FITC phosphopeptide, fluorescence polarization; Potency, µM, for inactives: max response, negative = inhibition, usual class: inhibitors; 360,000 compounds, 2.8% hits; AID 720504; note: series mostly up to about 57 µM; nearly all actives have a fitted effect of over 65% in size
# Target sequence (P53350 whole entry, looked up, the tested form may be a part): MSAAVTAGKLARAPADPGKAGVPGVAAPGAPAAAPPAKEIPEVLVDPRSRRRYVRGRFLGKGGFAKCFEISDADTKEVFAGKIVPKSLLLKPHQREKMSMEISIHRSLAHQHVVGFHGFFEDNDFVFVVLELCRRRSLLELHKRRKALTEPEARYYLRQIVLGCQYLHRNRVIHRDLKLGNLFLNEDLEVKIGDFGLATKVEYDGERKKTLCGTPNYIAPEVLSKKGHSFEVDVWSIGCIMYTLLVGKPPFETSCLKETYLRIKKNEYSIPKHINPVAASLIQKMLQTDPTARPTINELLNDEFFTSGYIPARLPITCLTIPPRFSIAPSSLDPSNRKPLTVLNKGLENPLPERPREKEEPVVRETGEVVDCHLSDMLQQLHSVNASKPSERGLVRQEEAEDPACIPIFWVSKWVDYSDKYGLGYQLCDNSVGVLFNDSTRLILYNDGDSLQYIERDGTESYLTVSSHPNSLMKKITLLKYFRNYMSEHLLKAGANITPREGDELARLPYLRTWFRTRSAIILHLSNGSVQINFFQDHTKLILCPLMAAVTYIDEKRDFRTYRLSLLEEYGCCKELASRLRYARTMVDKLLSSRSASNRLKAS
# ALOX12 inh – blocks human arachidonate 12S-lipoxygenase. AID 1671190. 580,000 compounds, 1.1% hits. Potency, µM (top dose mostly 108 µM), for the others: at the highest dose activity change, negative = inhibition, most hits filed as inhibitors. purified 12hLO, xylenol orange hydroperoxide absorbance
#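 Purified human 12hLO at 150 nM in 25 mM Hepes, 0.01% Triton X-100, pH 7.0, preincubated 15 min at room temperature with compound. Reaction started with 40 uM arachidonic acid, 30 min at room temperature. Hydroperoxide measured by Fe-xylenol orange, 573/405 nm absorbance ratio.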
# Sfp inh – inhibitors of Bacillus subtilis Sfp phosphopantetheinyl transferase. Potency, µM, without a hit: largest response in the series, negative = inhibition, actives largely listed as inhibitors. Biochemical Sfp PPTase activity, qHTS. AID 1490. 310,000 compounds, 3.5% hits;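 note: the enzyme is Sfp with the accession as filed and its product quenches rhodamine fluorescence; 0% = enzyme reaction without inhibitor and -100% = no enzyme wells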
#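 With Hepes-Na pH 7.6 buffer containing 10 mM MgCl2, Sfp (15 nM) modified BHQ-2-YbbR (12.5 uM) using rhodamine-CoA (5 uM). Two reads 30 minutes apart at 525/598 nm yielded each well's rate.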
# VDR inh – vitamin D3 receptor (human) inhibition; AID 504847; 400,000 compounds, 0.93% hits; VDR-SRC2-3 peptide fluorescence polarization, 2 h; Potency, µM, inactives show max response, negative = inhibition, most hits filed as inhibitors
#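 Signal is fluorescence polarization, reporting how far test compounds block the interaction of VDR with the SRC2-3 coregulator peptide after a 2 h room-temperature incubation.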
# Numbers without * were called inactive; ? = inconclusive; . = not tested or not shown; ! = not active in a repeat; [ ] = dose if it differs, or a comment. Calls come from the whole dose curve; as a rule, active = well fitted curve in the direction sought with a large enough effect; inconclusive = small, poorly fitted or top-dose-only effect, or another doubt; inactive = no such curve, though single readings can be large; an effect the other way counts as inactive or inconclusive. Unless noted, % is set by controls: 0 for no effect and ±100 for the full control effect; potency is the fitted concentration of half-maximal effect.
SMILES,PLK1 PBD block,ALOX12 inh,Sfp inh,VDR inh
CCSC1(SCC)N=C(N)C2(C#N)C(c3ccc(F)cc3)C12C#N (stereo not given),9.5µM*,?,-21%,89µM*
CCOC(=O)c1c(C)n(C)c2cc([N+](=O)[O-])c(O)c([N+](=O)[O-])c12,21µM*,-9%,10%,-13%
COc1ccc(CN2CCC23Cc2ccccc2NC3=O)cc1 (stereo not given),.,63%[176 µM],.,.
Cc1nn2c(c1-c1cccnc1N1CCOCC1)N(CCC(C)C)CCC2,.,18µM*,.,.
CCCN1CCc2[nH]c(=S)[nH]c(=O)c2C1,-6%,-30%,50µM*,-9%
Cc1ccc(NCCC(=O)c2cc3ccccc3o2)cc1Br,.,35µM*,.,.
COc1c(Br)cc(Br)cc1/C=N/n1c(C)nnc1C,27µM*,-15%,9%,?
Cc1ccc(C)c(C(=O)N2CCC3(CC2)NC(=O)N(c2cccc(F)c2)N3)c1,.,2.2µM*,.,.
CC(=C/c1ccccc1)/C=N/NC(=O)c1cnccn1,-1%,0%,1%,-3%
CC(C)N1C(=O)c2ccccc2C1C(=O)NCCc1ccccc1 (stereo not given),-3%,19%,8%,-25%
CCN(C(=O)c1oc2ccc(S(=O)(=O)N3CCCCCC3)cc2c1C)c1ccccc1,.,-29%,.,-4%
CC1CN(C(=O)N2CCC(C(=O)NC3CCCCCC3)CC2)c2ccccc2O1 (stereo not given),.,1%,.,3%
Cc1cc(C(=O)O)ccc1-c1ccc(/C=C2\NC(=O)N(Cc3ccccc3Cl)C2=O)o1,17µM*,.,13µM*,?
O=C(COC(=O)C1(c2ccccc2F)CCCC1)Nc1ncc(C(F)(F)F)cc1Cl,-10%,-17%,24%,1%
N#Cc1c(-c2ccccc2)cc(-c2ccccc2)nc1SCC(O)CS(=O)(=O)Cc1ccc(Cl)cc1 (stereo not given),.,-31%,.,28µM*
CCOC(=O)c1ccc(NC(=S)NN2CCOCC2)cc1,9%,-16%,-11%,-15%
O=C(NCc1ccccc1)c1ccc(/C=N/O)nc1,-1%,-12%,-19%,0%
COc1cccc(CN2CCN(Cc3ccco3)CC2)c1,2%,?,45µM*,23%
O=C(Sc1nnc(-c2ccccc2)o1)N1c2ccccc2Sc2ccccc21,67µM*,10µM*,-10%,9%
Cc1nc(SCCO)c([N+](=O)[O-])[nH]1,-26%,25µM*,?,-6%
COc1ccc(-n2c(Cc3cccn3C)nnc2SCC(=O)NC2CCCCC2)cc1,3%,274%,-1%,-22%
CCOC1CCCc2oc(-c3ccc(OC)cc3)c(C(=O)NCCCCO)c21 (stereo not given),-12%,13µM*,.,.
COCCNC(=O)CSc1cc(C)c2cc(C)cc(C)c2n1,.,43%,.,.
O=C(O)CC1NCCc2ccccc21 (stereo not given),30µM*,?,15%,-12%
Cn1nc(C(=O)N2CCCCC2)c2c1-c1ccsc1CC2,.,-15%,.,.
SMILES,PLK1 PBD block,ALOX12 inh,Sfp inh,VDR inh
Cc1ncc(CO)c(/C=N/NC(=S)Nc2cccc(Cl)c2)c1O,21µM*,.,50µM*,79µM*
COc1ccccc1C(=O)N/C(=C/c1cccc([N+](=O)[O-])c1)C(=O)Nc1cccc(C(=O)O)c1,30µM*,-3%,-8%,?
CCC[C@H](NC(=O)C(C#N)=Cc1cccc(Br)n1)c1ccccc1,.,7.7µM*,.,.
Cc1ccccc1Nc1nc(N)nc(COC(=O)c2ccco2)n1,3%,-7%,.,-8%
COc1ccc(-n2c(Cc3cccn3C)nnc2SCC(=O)NCC2CCCO2)cc1 (stereo not given),4%,?,50µM*,2%
CCOC(=O)N1CCC(NC(=O)c2oc3c(c2C)-c2[nH]ncc2CC3)CC1,-8%,-8%,-11%,-11%
COc1ccc(-c2nc(NC(=O)c3cc(OC)c(OC)c(OC)c3)sc2C)cc1,.,45µM*,.,.
O=C(/C=C(\O)c1ccccc1)C(=O)NNC(=O)c1ccccc1,-2%,3%,19%,-11%
O=[N+]([O-])c1cccc(Cl)c1NCCNc1ncc(C(F)(F)F)cc1Cl,?,12%,1%,-9%
Cc1ccccc1-c1nnc(-c2ccc(C(=O)NCC3CCCO3)cc2)o1 (stereo not given),.,-18%,.,.
CCOC(=O)Cn1c(=O)c2c(nc3n2CCCCN3c2ccc(OCC)cc2)n(C)c1=O,0%,28%,.,16%
Clc1ccccc1CSc1nnc(-c2ccccn2)n1Cc1ccco1,-14%,0%,56µM*,?
O=C(OCC(=O)N1CCCc2ccccc21)c1cncc(Br)c1,1%,6%,71µM*,8%
CC1CCN(CC[C@@H]2CC[C@H](O)[C@@H](C(=O)Nc3ccccc3)O2)CC1,.,-19%[176 µM],.,.
Cc1cc(C)n(CC(=O)Nc2ccc(C(=O)NCc3ccccn3)cc2)c(=O)c1C#N,.,-3%,.,.
Cc1cc(SCC(=O)c2ccc(O)c(O)c2)n2nc(C)c(-c3ccccc3)c2n1,-8%,40µM*,0%,-3%
COc1ccc(C(=O)NNC(=O)C(=O)/C=C(\O)c2ccc(C)cc2)cc1,-8%,35µM*,-2%,0%
CCn1c(C(=O)OC)cc2c1ccn2-c1ccc(F)cc1,3µM*,0%[57.4 µM],-11%,?
Cc1c(C(=O)c2ccc(Cl)cc2Cl)cnc2cc3c(cc12)OCO3,30µM*,0%,-4%,?
COc1cc(/C=C2/NC(=O)N(CC(=O)Nc3cccc(C)c3)C2=O)ccc1OCC(N)=O,27µM*,-49%,3%,?
CCOC(=O)C1=C(C(=O)OCC)C2N(Cc3ccc(C(F)(F)F)cc3)c3ccccc3[C@@]23C[C@@H](C(=O)OC)N(S(=O)(=O)c2ccc(OC)cc2)C3=N1 (stereo not given in full),.,13%,.,.
CCOC(=O)c1ccc(OC(=O)c2ccccc2)cc1,.,-6%,.,.
Cc1cccc(C(=O)NCc2ccco2)c1,-21%,-23%,-9%,-8%
N#CC1=C(N)SC(N)=C(C#N)C1C1CC=CCC1 (stereo not given),-19%,?,20µM*,8%
Cc1cc2nc3c(=O)[nH]c(=O)[nH]c3nc2c([N+](=O)[O-])c1N,13µM*,-6%,?,-24%
O=c1[nH]c2cc3c(cc2cc1CN(Cc1cccs1)Cc1nnnn1Cc1ccco1)OCCO3,?,?,20µM*,?
COC(=O)Nc1sc2c(c1C(=O)NC1CC1)CCCCCC2,-22%,?,32µM*,-6%
O=C(/C=C/c1ccco1)Nc1cccc(S(=O)(=O)N2CCOCC2)c1,-5%,-23%,-14%,4%
C=C[C@]1(C)C=C2CC[C@H]3[C@@](C)(CCC[C@@]3(C)C(=O)O)[C@@H]2CC1,30µM*,.,.,-8%
